Measurements: PubChem BioAssay AID1220 (Sanford-Burnham Center for Chemical Genomics, 2008)
Out of some 190,000 compounds screened, about 1,300 (0.68%) were called active. This is one part of a sample in which actives are shown more often than they occur. Rule as the data show it: active = inhibition above about 50%; inactive = the rest.

Target: Mannose-6-phosphate isomerase (Homo sapiens) (UniProt P34949)
Experiment: MPI inhibition at elevated mannose 6-phosphate – biochemical, fluorescence intensity, high mannose 6-phosphate, primary screen (AID 1220)
Conditions: recombinant PMI enzyme, coupled fluorescence intensity; at 20 µM; stronger effect = higher value

Chain of Mannose-6-phosphate isomerase (Homo sapiens) (P34949 whole entry, looked up): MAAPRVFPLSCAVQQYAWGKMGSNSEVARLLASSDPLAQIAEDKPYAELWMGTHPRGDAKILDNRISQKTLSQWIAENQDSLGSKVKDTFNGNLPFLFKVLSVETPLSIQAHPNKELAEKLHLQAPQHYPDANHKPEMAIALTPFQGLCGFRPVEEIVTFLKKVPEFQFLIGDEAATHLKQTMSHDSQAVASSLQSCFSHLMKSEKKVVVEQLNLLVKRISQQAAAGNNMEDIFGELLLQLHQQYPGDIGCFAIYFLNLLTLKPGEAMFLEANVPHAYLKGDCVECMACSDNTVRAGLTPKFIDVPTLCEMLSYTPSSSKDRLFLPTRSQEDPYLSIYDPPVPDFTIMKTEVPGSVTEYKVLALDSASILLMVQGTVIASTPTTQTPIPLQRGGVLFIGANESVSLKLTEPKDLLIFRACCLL

| SMILES | inhibition |
| --- | --- |
| CCCCNC(=O)c1ccc(CNS(=O)(=O)c2ccc(Br)cc2)cc1 | 4.4% (inactive) |
| O=c1c2ccccc2sn1-c1cc(S(=O)(=O)N2CCOCC2)ccc1N1CCCC1 | 77.3% (active) |
| Cc1cccc(C=Nc2ccc3c4c(cccc24)CC3)c1O | 45.4% (inactive) |
| Nc1ccc2nc(C(F)(F)F)[nH]c2c1 | 37% (inactive) |
| Cc1oc(/N=C/c2ccc(Cl)cc2Cl)c(C#N)c1C | -5.8% (inactive) |
| COC(=O)c1ccccc1OCCOCCOc1cccc2ccc(C)nc12 | 45% (inactive) |
| O=C(NC(=S)Nc1ccc2ncccc2c1)c1ccccc1 | 55.9% (active) |
| COc1ccc(C(=O)N/N=C/c2c(CO)cnc(C)c2O)cc1 | -36.3% (inactive) |
| CN1CCOc2cc(S(=O)(=O)Nc3ccc(F)cc3)ccc21 | 0.5% (inactive) |
| CCN(CC)c1ccc(C=Nc2ccccc2C)c(O)c1 | 66.6% (active) |
| COc1ccc(CCNC(=O)CSc2nc3ccccc3o2)cc1 | 1.3% (inactive) |
| CCOC(=O)C1CCN(C(=O)CSc2nccc(C)n2)CC1 | -8.5% (inactive) |
| CC(=O)C(=Nc1ccccc1Cl)NNc1ccc(Cl)cc1 | -52.8% (inactive) |
| O=C1C(c2ccc(F)cc2)N(Cc2ccc3c(c2)OCO3)C(=O)CN1C1CCCC1 (stereo unspecified) | 7.2% (inactive) |
| O=C(NCc1ccccc1)Nc1cccn(Cc2ccccc2F)c1=O | 20.5% (inactive) |
| CCOC(=O)c1cc2occc2n1CC(=O)Nc1ccc(OC)cc1OC | 9% (inactive) |
| COc1ccc(/C=C2\SC(=O)N(CCC(=O)Nc3ccc(S(=O)(=O)Nc4nccs4)cc3)C2=O)cc1 | 8.6% (inactive) |
| CCCN1Cc2cccc(C(=O)N3CCN(c4ccccc4)CC3)c2C1=O | 1% (inactive) |
| CN1CCN(c2ccc(Cl)cc2NC(=O)CCN2C(=O)c3ccccc3C2=O)CC1 | -10.2% (inactive) |
| O=C1CC(N2CCN(c3ccccc3)CC2)C(=O)N1c1ccc2c(c1)OCO2 (stereo unspecified) | -2% (inactive) |
| c1ccc2c3c(cc(N4CCOCC4)c2c1)OC1(N2CCOCC2)CCCCC1O3 (stereo unspecified) | 60.5% (active) |
| Cc1ccc2nc(SC(C(=O)c3ccccc3)c3ccccc3)nc(C)c2c1 (stereo unspecified) | 1.4% (inactive) |
| Cc1ccccc1NC1=C/C(=N\S(=O)(=O)c2cccs2)c2ccccc2C1=O | 17.2% (inactive) |
| CCOC(=O)Cc1csc(SCn2nnc3ccccc3c2=O)n1 | -0.1% (inactive) |

| SMILES | inhibition |
| --- | --- |
| Cc1cccc(C)c1-n1cccc1/C=C1\SC(=S)N(c2cccc(C(=O)O)c2)C1=O | 3% (inactive) |
| CC(C)(C)CNc1cc(N2CCOCC2)ccc1[N+](=O)[O-] | 16.1% (inactive) |
| CCOc1ccc2[nH]c(=S)[nH]c2c1 | 20.7% (inactive) |
| Cc1ccc(/C(N)=N/OC(=O)c2cccc(F)c2)cc1 | 3.9% (inactive) |
| Cn1c2ccccc2c2ncn(CCC3=CCCCC3)c(=O)c21 | 9.7% (inactive) |
| COc1ccccc1NC(c1cccnc1)c1ccc2cccnc2c1O (stereo unspecified) | 51.7% (active) |
| CC(=O)Nc1cc(N=Cc2ccc(O)cc2O)c(Cl)cc1Cl | 44.8% (inactive) |
| N#C/C(=C\c1ccc(N2CCOCC2)cc1)c1ccccc1 | 2.5% (inactive) |
| Cc1cc(C)nc(SCCn2c(N3CCC(C)CC3)nc3c2c(=O)n(C)c(=O)n3C)n1 | 12.2% (inactive) |
| CN1C(=O)c2cccc3c(Cl)ccc(c23)C1=O | -5.2% (inactive) |
| CC(=O)OCCCNc1cc(Sc2ccc(C)cc2)c2nonc2c1[N+](=O)[O-] | 45.7% (inactive) |
| Cc1nc(N)sc1-c1csc(N(C)c2ccc(O)cc2)n1 | 56.3% (active) |
| CC(=O)Nc1ccc(N(C(=O)CNC(=O)c2ccco2)C(C(=O)NCc2ccco2)c2ccccc2F)cc1 (stereo unspecified) | 60.4% (active) |
| Nc1ccccc1N=c1ssnc1Cl | 38.1% (inactive) |
| Cc1cc(C)c(NC(=O)COC(=O)Cc2ccsc2)c(C)c1 | -8.2% (inactive) |
| CCOc1ccc(N=C2NN=C(c3cc(C)n(CC4CCCO4)c3C)CS2)cc1 (stereo unspecified) | -81.4% (inactive) |
| COc1ccc(NC(C)=O)cc1NC(C)c1nc2sc(C)c(C)c2c(=O)[nH]1 (stereo unspecified) | 66.6% (active) |
| COCCNC(=O)NC(=O)CN1CCCc2ccccc21 | 6.7% (inactive) |
| COc1ccc(NC(=O)c2ccco2)cc1S(=O)(=O)N1CCOCC1 | -7.3% (inactive) |
| Cc1nc(C#N)c(N/N=C/c2c(F)cccc2Cl)o1 | 53.3% (active) |
| COc1ccc(CNC(=O)COC(=O)/C=C/c2ccco2)cc1 | -4.8% (inactive) |
| CCOC(=O)Cn1c(-c2cccnc2Cl)nc2cc(Cl)c(Cl)cc21 | 21.1% (inactive) |
| CSc1ccc(C2NC(=O)c3c(sc4c3CCN(C)C4)N2)cc1 (stereo unspecified) | 17% (inactive) |
| O=C(c1ccccc1F)N1CCN(c2ccc([N+](=O)[O-])c3ncccc23)CC1 | 38.3% (inactive) |

| SMILES | inhibition |
| --- | --- |
| Cc1sc2nc3c(C(=O)N4CCCC4)cc(C(=O)c4ccccc4O)cn3c(=O)c2c1C | 7.7% (inactive) |
| O=C(N/N=C/c1ccc(-c2ccccc2[N+](=O)[O-])o1)[C@H]1C[C@@H]1c1ccccc1 | 63.4% (active) |
| Cc1cccc(OCC(=O)Nc2ccc3nc(C)sc3c2)c1 | -10.9% (inactive) |
| CC(C)(C)c1nn(-c2ccccc2)c2[nH]c(=O)c(CNc3ccc4c(c3)OCCO4)cc12 | 5.7% (inactive) |
| O=C1CC(NCc2ccc3c(c2)OCO3)C(=O)N1CCc1ccccc1 (stereo unspecified) | 1% (inactive) |
| CC(=O)N1CC=C2C(C#N)=C(N)C(C#N)(C#N)C(CCc3ccccc3)C2C1 (stereo unspecified) | 14% (inactive) |
| CN1CCN(CC(C)(C)NS(=O)(=O)c2ccc(Cl)cc2)CC1 | 3.4% (inactive) |
| Cc1nn(-c2ccc(F)cc2F)c2c1-c1nc(N3CCCC3)ncc1CC2 | 38.1% (inactive) |
| O=C(NNc1cc(N2CCOCC2)nc(N2CCOCC2)n1)c1ccc(Cl)c(Cl)c1 | 48.8% (inactive) |
| CSc1ccccc1NC(=O)CCn1c(=O)sc2ccccc21 | -0.9% (inactive) |
| CCCN1C(=O)C(O)(C/C(C)=N/O)c2ccccc21 (stereo unspecified) | 3.5% (inactive) |
| O=C(Cc1cccs1)NC(c1ccccc1)c1ccccc1 | -1.3% (inactive) |
| CCCCn1c(NC(=O)c2ccc(Br)o2)c(S(=O)(=O)c2ccccc2)c2nc3ccccc3nc21 | 5.9% (inactive) |
| Nc1ccccc1Nc1ccccc1 | -26.3% (inactive) |
| CCNc1cc(N2CCCC2)ccc1[N+](=O)[O-] | 32.8% (inactive) |
| Nc1cc2c(cc1[N+](=O)[O-])OCO2 | 52.9% (active) |
| C[C@]12CC[C@@H]3c4ccc(O)cc4CC[C@H]3[C@@H]1CC[C@@H]2O | -6.7% (inactive) |
| CN1CCN(C(c2ccccn2)c2cc(Cl)c3cccnc3c2O)CC1 (stereo unspecified) | 43.8% (inactive) |
| CC(=O)CC(=O)Nc1ccc(C(N)=O)cc1 | 6.1% (inactive) |
| Nc1nc(SCC(=O)NCCOCCO)nc2sc3c(c12)CCCC3 | 2.8% (inactive) |
| COc1ccccc1NC(=O)Cn1cnc2sc(C(=O)NCc3ccco3)c(C)c2c1=O | -4.1% (inactive) |
| CCOC(=O)c1c(-c2ccncc2)csc1N | 23.1% (inactive) |
| COc1ccc2c(c1)CC/C(=C/c1cc(OC)c(OC)c(OC)c1)C2=O | 52.2% (active) |
| COc1ccc(N2CSC3=C(C#N)C(c4cc(OC)ccc4OC)CC(=O)N3C2)c(OC)c1 (stereo unspecified) | 55.5% (active) |

| SMILES | inhibition |
| --- | --- |
| N#CC1(C#N)CC(C=O)=C(N)C1(C#N)CC(=O)C12CC3CC(CC(C3)C1)C2 (stereo unspecified) | 32.5% (inactive) |
| Cc1ccc(C)c(CN2CCNC2=O)c1 | -0.9% (inactive) |
| CCOc1cc(/C=C2/C(=O)N(c3ccccc3)N=C2C)ccc1OC(=O)c1cccs1 | 17% (inactive) |
| CCN(CC)c1ccc(C=Nc2ccc(C#N)cc2)c(O)c1 | 40.4% (inactive) |
| COC(=O)CN1C(=O)C2(C(C#N)=C(N)Oc3n[nH]c(-c4cccs4)c32)c2ccccc21 (stereo unspecified) | 7.3% (inactive) |
| CN1C(=O)CC(Nc2cccc3cccc(N)c23)C1=O (stereo unspecified) | 49.7% (inactive) |
| O=C1c2cccc3c(O)ccc(c23)C(=O)N1Cc1ccco1 | 64.3% (active) |
| Cc1ccnc(Nc2nc(-c3c(C)nc4sccn34)cs2)c1 | 19.1% (inactive) |
| CC(=O)c1c(C)[nH]c(C(=O)N2CCc3ccccc3C2)c1C | 12.7% (inactive) |
| Cc1sc2ncnc(SCC(=O)N3CCN(C(=O)c4ccco4)CC3)c2c1C | 6.2% (inactive) |
| CC(=O)c1cc2c(C)cc(=O)oc2cc1O | 11.3% (inactive) |
| COc1ccc(NC(=S)Nc2ncccc2C)cc1OC | 55.1% (active) |
| CC1CCN(S(=O)(=O)c2ccc(NC(=S)NC(=O)c3ccc(Cl)cc3)cc2)CC1 | -6.2% (inactive) |
| NC(=O)NC(=O)CC1S/C(=N/N=C2\CSC(=O)N2)NC1=O (stereo unspecified) | 50.5% (active) |
| O=C(NCc1ccco1)Nc1ccccc1Cl | 5.5% (inactive) |
| Cc1cc(C)nc(N/N=C/c2cccc3ccccc23)n1 | -14.6% (inactive) |
| N#CC(C#N)=C1C=C2C=C(N3CCCCC3)CCC2CC1 (stereo unspecified) | 58.7% (active) |
| Cc1ccc(NCc2ccc(Cl)nc2)c(NCc2ccc(Cl)nc2)c1 | -88.3% (inactive) |
| O=C(N/N=C/c1cc2c3c(c1O)CCCN3CCC2)c1ccccc1O | 50.2% (active) |
| CC(C)(C)NCCCCOc1ccc(F)cc1 | 4.1% (inactive) |
| COc1cc(NC(=O)CSc2c3c(nc4ccccc24)CCC3)cc(OC)c1OC | -3.7% (inactive) |
| Cc1c(C(=O)Oc2cccc3cccnc23)cccc1[N+](=O)[O-] | 36.1% (inactive) |
| Cn1cc(C(c2ccccn2)c2cn(C)c3ccccc23)c2ccccc21 | -0.8% (inactive) |
| CCCNC(=O)c1ccc2nc(-c3ccccc3)c(-c3ccccc3)nc2c1 | 11.1% (inactive) |
